# From paper PMC5540273 (PLoS ONE, 2017)
# “And” between values parts separate entries of the source, which are not always exact repeats. Equal values may be shown once. Read-outs that look alike come from different tables or passages of the source.
# Tests used:
# [1] = system: EPHB6; conditions: concentration: 1 μM, replicates: in singlicate, n = 1
# [2] = system: ERBB2; conditions: concentration: 1 μM, replicates: in singlicate, n = 1
# [3] = system: ERBB3; conditions: concentration: 1 μM, replicates: in singlicate, n = 1
# [4] = system: ERBB4; conditions: concentration: 1 μM, replicates: in singlicate, n = 1
# [5] = system: T1, ERK1; conditions: concentration: 1 μM, replicates: in singlicate, n = 1
# T1 construct: gene MAPK3
# [6] = system: T2, ERK2; conditions: concentration: 1 μM, replicates: in singlicate, n = 1
# T2 construct: gene MAPK1
# [7] = system: T3, ERK3; conditions: concentration: 1 μM, replicates: in singlicate, n = 1
# T3 construct: gene MAPK6
# [8] = system: T4, ERK4; conditions: concentration: 1 μM, replicates: in singlicate, n = 1
# T4 construct: gene MAPK4
# [9] = system: T5, ERK5; conditions: concentration: 1 μM, replicates: in singlicate, n = 1
# T5 construct: gene MAPK7
# [10] = system: T6, ERK8; conditions: concentration: 1 μM, replicates: in singlicate, n = 1
# T6 construct: gene MAPK15
# [11] = system: ERN1; conditions: concentration: 1 μM, replicates: in singlicate, n = 1
# [12] = system: T7, FAK; conditions: concentration: 1 μM, replicates: in singlicate; n = 1
# T7 construct: gene PTK2
# [13] = system: FER; conditions: concentration: 1 μM, replicates: in singlicate, n = 1
# [14] = system: FES; conditions: concentration: 1 μM, replicates: in singlicate, n = 1
# [15] = system: FGFR1; conditions: concentration: 1 μM, replicates: in singlicate, n = 1
# [16] = system: FGFR2; conditions: concentration: 1 μM, replicates: in singlicate; n = 1
# [17] = system: FGFR3; conditions: concentration: 1 μM, replicates: in singlicate, n = 1
# [18] = system: FGFR4; conditions: concentration: 1 μM, replicates: in singlicate, n = 1
# [19] = system: FGR; conditions: concentration: 1 μM, replicates: in singlicate, n = 1
# [20] = system: FLT1; conditions: concentration: 1 μM, replicates: in singlicate, n = 1
# 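Note: KINOMEscan kinase panel screen.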
structure (smiles),measurement,setting,value
COc1cc2c(cc1OC[C@@H](O)CO)ncc1c3ccc(C#N)cc3[nH]c21,%Inh,[1],44%
same,%Inh,[2],22%
same,%Inh,[3],2%
same,%Inh,[4],0%
same,%Inh,[5],0%
same,%Inh,[6],15%
same,%Inh,[7],0%
same,%Inh,[8],7%
same,%Inh,[9],0%
same,%Inh,[10],33%
same,%Inh,[11],0%
same,%Inh,[12],0%
same,%Inh,[13],0%
same,%Inh,[14],8%
same,%Inh,[15],0%
same,%Inh,[16],0%
same,%Inh,[17],0%
same,%Inh,[18],0%
same,%Inh,[19],30%
same,%Inh,[20],0%
NS(=O)(=O)CCc1cccc(Nc2nccc(-c3c(-c4cccc(NC(=O)c5c(F)cccc5F)c4)nn4ccccc34)n2)c1 [GSK336735],%Inh,[1],97.1%
same,%Inh,[2],98.7%
same,%Inh,[3],94%
same,%Inh,[4],100%
same,%Inh,[5],7%
same,%Inh,[6],0%
same,%Inh,[7],0%
same,%Inh,[8],10%
same,%Inh,[9],45%
same,%Inh,[10],0%
same,%Inh,[11],21%
same,%Inh,[12],4%
same,%Inh,[13],73%
same,%Inh,[14],22%
same,%Inh,[15],44%
same,%Inh,[16],46%
same,%Inh,[17],36%
same,%Inh,[18],0%
same,%Inh,[19],98.8%
same,%Inh,[20],99.3%
Cl.Cl.Cl.Fc1ccc(-c2ncn(C3CCNCC3)c2-c2ccnc(Nc3ccccc3)n2)cc1 [SB-238039],%Inh,[1]; 1 µM,3% and 0%
same,%Inh,[2]; 1 µM,92% and 79%
same,%Inh,[3]; 1 µM,67% and 7%
same,%Inh,[4]; 1 µM,47% and 46%
same,%Inh,[5]; 1 µM,60% and 11%
same,%Inh,[6]; 1 µM,37% and 26%
same,%Inh,[7]; 1 µM,0% and 18%
same,%Inh,[8],0%
same,%Inh,[9]; 1 µM,46% and 0%
same,%Inh,[10]; 1 µM,0% and 10%
same,%Inh,[11]; 1 µM,19% and 6%
same,%Inh,[12],0%
same,%Inh,[13]; 1 µM,0% and 1%
same,%Inh,[14],0%
same,%Inh,[15]; 1 µM,11% and 0%
same,%Inh,[16],0%
same,%Inh,[17],0%
same,%Inh,[18],0%
same,%Inh,[19]; 1 µM,60% and 41%
same,%Inh,[20]; 1 µM,7% and 25%
COc1cc(Nc2nccc(N3CCC(NC(=O)c4cccc(NC(C)=O)c4)C3)n2)cc(OC)c1OC (centres unmarked) [GSK1379754],%Inh,[1],78%
same,%Inh,[2],16%
same,%Inh,[3],0%
same,%Inh,[4],1%
same,%Inh,[5],0%
same,%Inh,[6],14%
same,%Inh,[7],0%
same,%Inh,[8],1%
same,%Inh,[9],0%
same,%Inh,[10],0%
same,%Inh,[11],22%
same,%Inh,[12],0%
same,%Inh,[13],6%
same,%Inh,[14],11%
same,%Inh,[15],21%
same,%Inh,[16],21%
same,%Inh,[17],25%
same,%Inh,[18],6%
same,%Inh,[19],27%
same,%Inh,[20],44%
[2H]C([2H])(c1cccc(C(F)(F)F)c1C)n1ccn2c(=O)nc(N3CCOCC3)cc12 [GSK2336394],%Inh,[1],11%
same,%Inh,[2],20%
same,%Inh,[3],0%
same,%Inh,[4],24%
same,%Inh,[5],0%
same,%Inh,[6],0%
same,%Inh,[7],0%
same,%Inh,[8],0%
same,%Inh,[9],0%
same,%Inh,[10],0%
same,%Inh,[11],0%
same,%Inh,[12],0%
same,%Inh,[13],33%
same,%Inh,[14],0%
same,%Inh,[15],7%
same,%Inh,[16],16%
same,%Inh,[17],14%
same,%Inh,[18],5%
same,%Inh,[19],12%
same,%Inh,[20],22%
Cc1cn2c(=O)cc(N3CCOCC3)nc2n1Cc1cccc(Cl)c1Cl [GSK2334006],%Inh,[1],0%
same,%Inh,[2],20%
same,%Inh,[3],0%
same,%Inh,[4],33%
same,%Inh,[5],0%
same,%Inh,[6],13%
same,%Inh,[7],21%
same,%Inh,[8],0%
same,%Inh,[9],0%
same,%Inh,[10],24%
same,%Inh,[11],0%
same,%Inh,[12],0%
same,%Inh,[13],33%
same,%Inh,[14],8%
same,%Inh,[15],1%
same,%Inh,[16],26%
same,%Inh,[17],18%
same,%Inh,[18],1%
same,%Inh,[19],51%
same,%Inh,[20],34%
CCn1cnc2c(N)ncnc21 [GW345098],%Inh,[1],25%
same,%Inh,[2],0%
same,%Inh,[3],10%
same,%Inh,[4],0%
same,%Inh,[5],2%
same,%Inh,[6],19%
same,%Inh,[7],0%
same,%Inh,[8],0%
same,%Inh,[9],2%
same,%Inh,[10],5%
same,%Inh,[11],25%
same,%Inh,[12],7%
same,%Inh,[13],0%
same,%Inh,[14],14%
same,%Inh,[15],0%
same,%Inh,[16],7%
same,%Inh,[17],0%
same,%Inh,[18],0%
same,%Inh,[19],12%
same,%Inh,[20],9%
COc1ccc(CNC(=O)NC2CCN(c3ccnc(Nc4ccc(OC)cc4)n3)C2)cc1 (centres unmarked) [GSK1379727],%Inh,[1],26%
same,%Inh,[2],39%
same,%Inh,[3],10%
same,%Inh,[4],2%
same,%Inh,[5],0%
same,%Inh,[6],0%
same,%Inh,[7],0%
same,%Inh,[8],20%
same,%Inh,[9],0%
same,%Inh,[10],0%
same,%Inh,[11],0%
same,%Inh,[12],0%
same,%Inh,[13],8%
same,%Inh,[14],1%
same,%Inh,[15],0%
same,%Inh,[16],7%
same,%Inh,[17],18%
same,%Inh,[18],0%
same,%Inh,[19],26%
same,%Inh,[20],5%
Cc1nnc(-c2ccc(C)c(-c3ccc(C(=O)Nc4ccc(NS(C)(=O)=O)cc4)cc3)c2)o1 [GW702865],%Inh,[1],10%
same,%Inh,[2],33%
same,%Inh,[3],20%
same,%Inh,[4],8%
same,%Inh,[5],10%
same,%Inh,[6],0%
same,%Inh,[7],0%
same,%Inh,[8],0%
same,%Inh,[9],0%
same,%Inh,[10],0%
same,%Inh,[11],0%
same,%Inh,[12],0%
same,%Inh,[13],4%
same,%Inh,[14],0%
same,%Inh,[15],0%
same,%Inh,[16],0%
same,%Inh,[17],11%
same,%Inh,[18],0%
same,%Inh,[19],24%
same,%Inh,[20],25%
Cc1cccc(-c2nc(Nc3ccc4ncsc4c3)c3ccccc3n2)n1 [GW867588],%Inh,[1],0%
same,%Inh,[2],6%
same,%Inh,[3],21%
same,%Inh,[4],25%
same,%Inh,[5],0%
same,%Inh,[6],2%
same,%Inh,[7],0%
same,%Inh,[8],0%
same,%Inh,[9],0%
same,%Inh,[10],0%
same,%Inh,[11],38%
same,%Inh,[12],3%
same,%Inh,[13],0%
same,%Inh,[14],13%
same,%Inh,[15],0%
same,%Inh,[16],0%
same,%Inh,[17],0%
same,%Inh,[18],0%
same,%Inh,[19],17%
same,%Inh,[20],0%
COc1cc2c(cc1OCCN1CCN(C)CC1)ncc1c3ccc(C#N)cc3[nH]c21,%Inh,[1],53%
same,%Inh,[2],43%
same,%Inh,[3],4%
same,%Inh,[4],29%
same,%Inh,[5],0%
same,%Inh,[6],12%
same,%Inh,[7],0%
same,%Inh,[8],10%
same,%Inh,[9],22%
same,%Inh,[10],0%
same,%Inh,[11],0%
same,%Inh,[12],27%
same,%Inh,[13],3%
same,%Inh,[14],0%
same,%Inh,[15],0%
same,%Inh,[16],7%
same,%Inh,[17],0%
same,%Inh,[18],22%
same,%Inh,[19],0%
same,%Inh,[20],14%
O=C(NCCNc1ccnc(Nc2ccc(F)cc2)n1)Nc1ccccc1F [GSK1379880],%Inh,[1],17%
same,%Inh,[2],9%
same,%Inh,[3],0%
same,%Inh,[4],38%
same,%Inh,[5],0%
same,%Inh,[6],0%
same,%Inh,[7],0%
same,%Inh,[8],8%
same,%Inh,[9],0%
same,%Inh,[10],0%
same,%Inh,[11],11%
same,%Inh,[12],0%
same,%Inh,[13],11%
same,%Inh,[14],0%
same,%Inh,[15],0%
same,%Inh,[16],0%
same,%Inh,[17],0%
same,%Inh,[18],11%
same,%Inh,[19],3%
same,%Inh,[20],4%
CN1c2ccc(CNc3ccc(F)cc3)cc2-c2c(cnn2C)S1(=O)=O,%Inh,[1],0%
same,%Inh,[2],13%
same,%Inh,[3],9%
same,%Inh,[4],0%
same,%Inh,[5],0%
same,%Inh,[6],0%
same,%Inh,[7],0%
same,%Inh,[8],0%
same,%Inh,[9],0%
same,%Inh,[10],0%
same,%Inh,[11],0%
same,%Inh,[13],25%
same,%Inh,[14],0%
same,%Inh,[15],0%
same,%Inh,[16],0%
same,%Inh,[17],0%
same,%Inh,[18],9%
same,%Inh,[19],0%
same,%Inh,[20],0%
N#Cc1c(N2CCOCC2)sc(-c2ccn[nH]2)c1-c1ccc(Cl)cc1,%Inh,[1],38%
same,%Inh,[2],0%
same,%Inh,[3],22%
same,%Inh,[4],11%
same,%Inh,[5],0%
same,%Inh,[6],24%
same,%Inh,[7],0%
same,%Inh,[8],0%
same,%Inh,[9],0%
same,%Inh,[10],5%
same,%Inh,[11],4%
same,%Inh,[12],0%
same,%Inh,[13],11%
same,%Inh,[14],27%
same,%Inh,[15],7%
same,%Inh,[16],12%
same,%Inh,[17],0%
same,%Inh,[18],0%
same,%Inh,[19],22%
same,%Inh,[20],0%
CC(C)(CN)c1nc(-c2ccc(Cl)c(O)c2)c(-c2ccncc2)[nH]1.O=C(O)C(F)(F)F [SB-477794],%Inh,[1]; 1 µM,2% and 28%
same,%Inh,[2]; 1 µM,83% and 80%
same,%Inh,[3]; 1 µM,42% and 45%
same,%Inh,[4]; 1 µM,26% and 35%
same,%Inh,[5]; 1 µM,0% and 11%
same,%Inh,[6],0%
same,%Inh,[7]; 1 µM,20% and 0%
same,%Inh,[8]; 1 µM,13% and 20%
same,%Inh,[9]; 1 µM,32% and 56%
same,%Inh,[10],0%
same,%Inh,[11]; 1 µM,1% and 22%
same,%Inh,[12],0%
same,%Inh,[13]; 1 µM,12% and 31%
same,%Inh,[14]; 1 µM,0% and 22%
same,%Inh,[15]; 1 µM,24% and 54%
same,%Inh,[16],0%
same,%Inh,[17]; 1 µM,8% and 33%
same,%Inh,[18]; 1 µM,18% and 0%
same,%Inh,[19]; 1 µM,95.3% and 94.8%
same,%Inh,[20]; 1 µM,82% and 80%
